# Source: publication PMC11062922 (Nature Chemical Biology, 2023)
# Read-outs that look alike come from different tables or passages of the source.
# Legend:
# Parameters in all cases: species or system human, MV4-11 + K-562 + COLO205 + SK-N-BE2 + OVCAR-8
# [1] = system: MAP4K2; conditions: read-out: apparent Kd, n = 1
# [2] = system: PAK4; conditions: read-out: apparent Kd, compound concentrations: 100 nM and 1000 nM (sheet 'Samples'), n = 1
# [3] = system: TAOK2; conditions: read-out: apparent Kd, n = 1
# [4] = system: ATM; conditions: read-out: apparent Kd; compound concentrations: 100 nM and 1000 nM (sheet 'Samples'), CATDS: 2.5456508312119999E-2; n = 1
# [5] = system: BMP2K; conditions: read-out: apparent Kd, compound concentrations: 100 nM and 1000 nM (sheet 'Samples'), n = 1
# [6] = system: FER; conditions: read-out: apparent Kd; compound concentrations: 100 nM and 1000 nM (sheet 'Samples'), CATDS: 1.87753699623531E-2; n = 1
# [7] = system: GRK6; conditions: read-out: apparent Kd, compound concentrations: 100 nM and 1000 nM (sheet 'Samples'), n = 1
# [8] = system: MYLK3; conditions: read-out: apparent Kd, compound concentrations: 100 nM and 1000 nM (sheet 'Samples'), n = 1
# [9] = system: RPS6KA6; conditions: read-out: apparent Kd; compound concentrations: 100 nM and 1000 nM (sheet 'Samples'), CATDS: 1.4576364077707399E-2; n = 1
# [10] = system: ULK1; conditions: read-out: apparent Kd, compound concentrations: 100 nM and 1000 nM (sheet 'Samples'), n = 1
# [11] = system: ULK3; conditions: read-out: apparent Kd, n = 1
# [12] = system: IKBKE; conditions: read-out: apparent Kd, n = 1
# [13] = system: PIK3C3; conditions: read-out: apparent Kd, n = 1
# [14] = system: ERN1; conditions: read-out: apparent Kd, compound concentrations: 100 nM and 1000 nM (sheet 'Samples'), n = 1
# [15] = system: ERN2; conditions: read-out: apparent Kd, compound concentrations: 100 nM and 1000 nM (sheet 'Samples'), n = 1
# [16] = system: MAP4K1; conditions: read-out: apparent Kd, compound concentrations: 100 nM and 1000 nM (sheet 'Samples'), n = 1
# [17] = system: VDAC3; conditions: read-out: apparent Kd, n = 1
# [18] = system: ICK; conditions: read-out: apparent Kd; compound concentrations: 100 nM and 1000 nM (sheet 'Samples'), CATDS: 0.109854156237019; n = 1
# [19] = compound concentrations:100 nM and 1000 nM (sheet 'Samples')
smiles,measurement,setting,value
Cc1cccc(Nc2nc(NCCN)ncc2C(N)=O)c1 [GSK1292139B],potency estimated from few doses,"[1]; compound concentrations: 100 nM and 1000 nM (sheet 'Samples'), CATDS: 7.8363425236556997E-2",1110 nM
same,potency estimated from few doses,[2]; CATDS: 9.0340207585202004E-2,778 nM
CCN(CC)CCOc1ccc(Nc2ncc3cc(-c4c(Cl)cccc4Cl)c(=O)n(C)c3n2)cc1 [SB-601273],potency estimated from few doses,[3]; [19],1150 nM
O=C1N=C(NCc2cccs2)SC1Cc1ccc2ncccc2c1 (stereo not drawn) [RO4629078-000],potency estimated from few doses,[4],123 nM
same,potency estimated from few doses,[5]; CATDS: 1.0249270291889601E-2,630 nM
same,potency estimated from few doses,[6],195 nM
same,potency estimated from few doses,[7]; CATDS: 8.7219841617169405E-3,974 nM
same,potency estimated from few doses,[8]; CATDS: 7.0392832090842503E-3,2170 nM
same,potency estimated from few doses,[2]; CATDS: 1.27068399594295E-2,391 nM
same,potency estimated from few doses,[9],301 nM
same,potency estimated from few doses,[10]; CATDS: 1.26661320847058E-2,394 nM
same,potency estimated from few doses,"[11]; compound concentrations: 100 nM and 1000 nM (sheet 'Samples'), CATDS: 7.6579624487381603E-3",1510 nM
CCn1cc(-c2ccnc3[nH]c(-c4cccc(CN(C)C)c4)cc23)c(-c2ccc(NC(=O)N(C)C)cc2)n1 [GSK1070916],potency estimated from few doses,[12]; [19],1960 nM
same,potency estimated from few doses,[13]; [19],1500 nM
O=C1N=C(NCc2ccccc2)S/C1=C\c1ccc2ncccc2c1 [RO4442080-000],potency estimated from few doses,[8]; CATDS: 7.9842207059825906E-2,1930 nM
CC(C)c1nc(-c2cccc(NS(=O)(=O)c3ccccc3)c2)c(-c2ccnc(Nc3ccc4c(c3)CN(C)CC4)n2)s1 [GSK1649598A],potency estimated from few doses,[14]; CATDS: 1.5593168360276599E-2,758 nM
same,potency estimated from few doses,[15]; CATDS: 3.39417380215319E-2,124 nM
same,potency estimated from few doses,[16]; CATDS: 1.9870950610889799E-2,381 nM
same,potency estimated from few doses,"[3]; compound concentrations: 100 nM and 1000 nM (sheet 'Samples'), CATDS: 1.5717541572097499E-2",739 nM
Cc1cccc(-c2cc(-c3c[nH]nc3-c3ccccn3)ccn2)c1 [GW679395X],potency estimated from few doses,[11]; [19],1450 nM
CS(=O)(=O)Cc1ccc(Nc2nccc(-c3c(-c4cccc(NC(=O)C5CCCCC5)c4)nn4ncccc34)n2)cc1 [GSK350559A],potency estimated from few doses,[1]; [19],1890 nM
same,potency estimated from few doses,[17]; [19],2030 nM
CN1C(=O)c2ccccc2N(C)c2nc(Nc3cnn(C4CCNCC4)c3)ncc21 [XMD-17-51],potency estimated from few doses,[5]; CATDS: 1.6944830002157098E-2,771 nM
same,potency estimated from few doses,"[3]; compound concentrations: 100 nM and 1000 nM (sheet 'Samples'), CATDS: 5.5086775745804402E-2",42.4 nM
same,potency estimated from few doses,[10]; CATDS: 5.3093581497725799E-2,45.5 nM
COc1cccc(-n2ncc3c(N/N=C/c4ccc(C(=O)NCCN(C)C)cc4)ncnc32)c1.Cl [GW784307A],potency estimated from few doses,[5]; CATDS: 2.5475842805915101E-2,2050 nM
CCc1nc(-c2cccc(N(C)S(=O)(=O)c3ccccc3)c2)c(-c2ccnc(Nc3ccc(N4CCN(C(C)=O)CC4)nc3)n2)s1 [GSK1645895A],potency estimated from few doses,"[13]; compound concentrations: 100 nM and 1000 nM (sheet 'Samples'), CATDS: 0.15936807020930999",1340 nM
Cn1cc(C2=C(c3cn(CCCO)c4ccccc34)C(=O)NC2=O)c2ccccc21 [RO0317377-000],potency estimated from few doses,[18],1460 nM
O=C1N=C(NCCc2cccc(F)c2)S/C1=C\c1ccc2ncccc2c1 [RO4508344-000],potency estimated from few doses,[15]; CATDS: 7.9069869208326996E-2,1660 nM
Cl.Cl.Cl.c1ccc(Oc2ccc(Nc3ccnc4cc(-c5ccc(CN6CCNCC6)o5)ccc34)cc2)nc1.c1ccc(Oc2ccc(Nc3ccnc4cc(-c5ccc(CN6CCNCC6)o5)ccc34)cc2)nc1 [GW567142A],potency estimated from few doses,[7]; CATDS: 1.87269868098595E-2,1430 nM
same,potency estimated from few doses,[8]; CATDS: 1.6491067951183699E-2,2320 nM
same,potency estimated from few doses,"[17]; compound concentrations: 100 nM and 1000 nM (sheet 'Samples'), CATDS: 1.74915256837203E-2",1830 nM
Cn1cc(-c2ccc3c(c2)CCN3C(=O)Cc2cc(F)cc(C(F)(F)F)c2)c2c(N)ncnc21 [GSK2635225A],potency estimated from few doses,"[12]; compound concentrations: 100 nM and 1000 nM (sheet 'Samples'), CATDS: 0.14106315772238301",1220 nM
CNC(=O)c1ccccc1Nc1nc(Nc2cccc(CS(C)(=O)=O)c2)ncc1C.O=CO [GSK1520489A],potency estimated from few doses,"[12]; compound concentrations: 100 nM and 1000 nM (sheet 'Samples'), CATDS: 1.0336564492146301E-2",1110 nM
same,potency estimated from few doses,[16]; CATDS: 1.32778170160273E-2,423 nM
same,potency estimated from few doses,"[11]; compound concentrations: 100 nM and 1000 nM (sheet 'Samples'), CATDS: 1.2201291111952599E-2",563 nM
CC(C)c1nc(-c2cccc(NS(=O)(=O)c3c(F)cccc3F)c2)c(-c2ccnc(Nc3ccc(N4CCOCC4)nc3)n2)s1.Cl [GSK1723980B],potency estimated from few doses,[14]; CATDS: 1.53606700454439E-2,1320 nM
CC(C)c1nc(-c2cccc(NS(=O)(=O)c3c(F)cccc3F)c2F)c(-c2ccnc(Nc3ccc(N4CCOCC4)nc3)n2)s1 [GSK2008607A],potency estimated from few doses,[14]; CATDS: 1.9066828422081999E-2,1650 nM
same,potency estimated from few doses,[15]; CATDS: 2.27822446193667E-2,926 nM
